Results published in PubChem BioAssay (NCATS).
Results filed as inconclusive are left out. Activity calls are given as the source filed them. Unless noted, calls come from the whole dose curve; as a rule, active = well fitted curve in the direction sought with a large enough effect; inconclusive = small, poorly fitted or top-dose-only effect, or another doubt; inactive = no such curve, though single readings can be large; an effect the other way counts as inactive or inconclusive.

Key:
[1] = Cell Viability - BJ (AID 421; calls by dose curve;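 note: potency is the fitted concentration of half-maximal effect; cells exposed to compound for 40 hours at 37 °C before readout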); conditions: BJ fibroblast viability, qHTS
Method in brief: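 Cytotoxicity as drop in intracellular ATP (CellTiter-Glo, 20 min RT) after 40 hr compound exposure of BJ fibroblasts at 37 °C. Titrations scaled between DMSO and 100 uM tamoxifen, Hill-fitted for AC50.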

[2] = Cell Viability - Jurkat (AID 426;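 active = dose-dependent loss of cell ATP signal giving a full or clear fitted curve, ranked by lower potency value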;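 note: potency is the fitted concentration of half-maximal effect; cells exposed to compound for 40 hours at 37 °C before ATP read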); conditions: qHTS
Method in brief: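 Cytotoxicity was scored as loss of cellular ATP, measured by luciferase-based luminescence, in Jurkat clone E6-1 cells after 40 h compound treatment; tamoxifen and doxorubicin served as positive controls.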

[3] = Cell Viability - Hek293 (AID 427;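 active = compounds whose dose-response curve shows a full or clear partial loss of cell viability, called from curve shape rather than a numeric limit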;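 note: potency is the fitted concentration of half-maximal effect; cells exposed to compound for 40 hours at 37 °C before reading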); conditions: qHTS
Method in brief: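 Luminescent ATP content (CellTiter-Glo, 20 min at room temperature) was measured after a 40 hr, 37 °C compound exposure of HEK293 cells. AC50 values came from Hill-equation fits of qHTS concentration-response data normalized to DMSO and 100 uM tamoxifen.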

[4] = Cell Viability - HepG2 (AID 433; calls by dose curve;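 note: potency is the fitted concentration of half-maximal effect; cells exposed to compound for 40 hours; potency for ATP loss meaning cytotoxicity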); conditions: qHTS
Method in brief: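 Cytotoxicity read as ATP loss (CellTiter-Glo luminescence) after 40 hr compound exposure of HepG2, 1500 cells/well, 37 °C. AC50 by Hill equation; 0% set by DMSO, 100% inhibition by 100 uM tamoxifen.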

[5] = Cell Viability - MRC5 (AID 434; calls by dose curve;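 note: potency is the fitted concentration of half-maximal effect; cells exposed to compound for 40 hours at 37 °C; potency reflects cytotoxicity seen as loss of intracellular ATP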); conditions: MRC5 lung fibroblast viability, qHTS
Method in brief: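 AC50 values come from Hill-equation fits of intracellular ATP loss, measured by CellTiter-Glo luminescence. Normal lung fibroblasts (MRC5) had 40 hr compound treatment at 37 C, normalized between DMSO and 100 uM tamoxifen.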

[6] = Cell Viability - SK-N-SH (AID 435; calls by dose curve; note: potency is the fitted concentration of half-maximal effect); conditions: SK-N-SH neuroblastoma cell viability qHTS
Method in brief: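 qHTS cytotoxicity: CellTiter-Glo ATP luminescence after 40 h compound exposure of human neuroblastoma SK-N-SH cells at 37 °C. AC50 derived by Hill-equation fitting, with DMSO as basal and 100 uM tamoxifen as full inhibition.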

[7] = target: Mitogen-activated protein kinase 10 (Mus musculus) (UniProt Q61831); test: JNK3 AlphaScreen Assay (AID 530; active = well fitted curve in either direction with a large enough effect, not every such curve was filed as active;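 note: kinase came from lysate of stimulated human HepG2 cells; signal reports phosphorylation of biotinylated GST-cJun 1-79 at Ser73 with 10 µM ATP; % is set by controls: 0 for no effect and ±100 for the full control effect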)
Method in brief: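 Kinase buffer: 20 mM Tris-HCl pH 7.6, 10 mM MgCl2, 1 mM DTT, 0.1 mM Na3VO4, 0.01% Tween-20; ATP 10 uM. Substrate biotin-GST-cJun(1-79), enzyme from activated HepG2 lysates. Detection by Ser73 phospho-antibody AlphaScreen.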

[8] = Cell Viability - N2a (AID 540); conditions: N2a mouse neuroblastoma cell viability; at 92.2 µM (top of the series);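 note: plate controls were DMSO alone for no effect and tamoxifen control for full effect; nearly all actives have a fitted effect of over 45% in size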
Method in brief: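 In this qHTS cytotoxicity screen, ATP-dependent luciferase luminescence reports viable N2a cells after a 40 hr compound exposure in complete culture medium. Potencies are AC50 values from standard Hill equation fits.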

[9] = Cell Viability - NIH 3T3 (AID 541); conditions: NIH 3T3 cell viability, qHTS; at 92.2 µM (top of the series);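 note: cells exposed to compound for 40 hours; plate controls were DMSO alone for no effect and tamoxifen positive control for full effect; nearly all actives have a fitted effect of over 25% in size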
Method in brief: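 In this cytotoxicity screen, acute toxicity is scored as an ATP drop measured by CellTiter-Glo in NIH 3T3 fibroblasts following a 40 hr, 37 °C incubation with compound.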

[10] = Cell Viability - HUV-EC-C (AID 542);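 note: cells exposed to compound for 40 hours; % is set by controls: 0 for no effect and ±100 for the full control effect; nearly all actives have a fitted effect of over 35% in size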
Method in brief: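 Concentration-dependent ATP loss in HUV-EC-C cells is the measure. Exposure lasts 40 hr at 37 °C; luminescence follows CellTiter-Glo addition, and Hill fits give AC50.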

[11] = Cell Viability - H-4-II-E (AID 543);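 note: cells exposed to compound for 40 hours; % is set by controls: 0 for no effect and ±100 for the full control effect; nearly all actives have a fitted effect of over 35% in size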
Method in brief: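 AC50 from Hill-modelled qHTS concentration-response curves. H-4-II-E rat hepatoma cells in complete medium, 40 hr exposure at 37 °C, viability by CellTiter-Glo ATP luminescence.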

[12] = Cell Viability - SH-SY5Y (AID 544);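 note: cells exposed to compound for 40 hours; 0% = DMSO alone and -100% = 100 µM tamoxifen; nearly all actives have a fitted effect of over 55% in size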
Method in brief: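 Quantitative HTS in SH-SY5Y neuroblastoma cells, 40 hr treatment at 37 °C, ATP content by luciferase luminescence; AC50 from Hill fits.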

[13] = Cell Viability - Renal Proximal Tubule (AID 545);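 note: cells exposed to compound for 40 hours; 0% = DMSO only and -100% = 100 µM tamoxifen; nearly all actives have a fitted effect of over 40% in size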
Method in brief: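 Viability taken as intracellular ATP (CellTiter-Glo luminescence) after 40 hr, 37 °C compound treatment of primary proximal tubule cells from rat kidney, 1000 cells/well; Hill-equation fits of qHTS concentration-response data gave AC50.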

[14] = Cell Viability - Mesenchymal (AID 546);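 note: cells exposed to compound for 40 hours before reading; 0% = DMSO only and -100% = 100 µM tamoxifen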
Method in brief: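 CellTiter-Glo luminescence (intracellular ATP, 20 min room temperature) after 40 hr compound exposure at 37 °C of 1000 glomerulus-derived human kidney mesenchymal cells/well; AC50 values obtained by fitting qHTS concentration-response data to the Hill equation.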

[15] = Cellular Toxicity (caspase-3) HepG2 (AID 654);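 note: cells exposed to compound for 16 hours before reading; 0% = DMSO alone and 100% = caspase signal from 100 µM tamoxifen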
Method in brief: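 Concentration-response AC50 values reflect caspase-3/7 induction in HepG2 cells after 16 hours of compound exposure, quantified by luminescence from liberated aminoluciferin and referenced to 100 uM tamoxifen as full stimulation.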

[16] = Cellular Toxicity (caspase-3) Jurkat (AID 655);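 note: cells exposed to compound for 16 h at 37 °C before reading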
Method in brief: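 Luminescent Caspase-Glo 3/7 read-out (20 min, room temperature) after 16 h compound treatment at 37 C of 5000 Jurkat cells per well. AC50 derived by Hill-equation fitting, scaled between DMSO basal and 100 uM tamoxifen stimulation.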

[17] = Cellular Toxicity (caspase-3) HUV-EC-C (AID 656);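 note: 0% = DMSO basal and 100% = 100 µM tamoxifen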
Method in brief: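 Luminescent Caspase-Glo 3/7 readout after 16 h, 37 °C compound exposure of HUV-EC-C endothelial cells, 1000 per well, complete medium. AC50 derived by Hill fitting, with DMSO as baseline and 100 uM tamoxifen as full activation.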

[18] = Cellular Toxicity (caspase-3) BJ (AID 658);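 note: 0% = DMSO basal and 100% = 10 µM staurosporine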
Method in brief: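 Caspase-Glo 3/7 luminescence, read 1 hr after reagent at room temperature, in normal BJ fibroblasts exposed 16 hours at 37 °C. AC50 values from Hill-equation concentration-response, scaled between DMSO basal and 10 uM staurosporine as 100%.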

[19] = Cellular Toxicity (caspase-3) MRC-5 (AID 659);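 note: 0% = DMSO basal and 100% = 10 µM staurosporine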
Method in brief: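 Luminescent Caspase-Glo 3/7 read-out (1 h, room temperature) after a 16 h, 37 °C compound exposure of MRC-5 lung fibroblasts at 1500 cells/well. Concentration-response AC50 from Hill equation; 0% DMSO, 100% 10 uM staurosporine.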

[20] = Cellular Toxicity (caspase-3) Mesangial (AID 660);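 note: combined caspase 3 and 7 activity read by Caspase-Glo luminescence; cells exposed to compound for 16 h before the caspase read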
Method in brief: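 AC50 values come from Hill-equation fits of caspase 3/7 activation, measured as Caspase-Glo luminescence in human glomerular mesangial cells exposed to compound for 16 h at 37 °C; 100% set by 100 uM tamoxifen.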

[21] = Cellular Toxicity (caspase-3) SK-N-SH (AID 661);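 note: 0% = DMSO basal and 100% = 10 µM staurosporine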
Method in brief: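 Apoptosis readout in SK-N-SH neuroblastoma: Caspase-Glo 3/7 luminescence following 16 hr treatment in complete culture medium. Normalization used DMSO and 10 uM staurosporine controls.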

[22] = Cellular Toxicity (caspase-3) N2a (AID 665);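 note: compound exposure lasted 16 h at 37 °C before readout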
Method in brief: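 Concentration-response qHTS: compound-induced caspase-3/7 luminescence in N2a cells (16 h, 37 °C), relative to DMSO and 10 uM staurosporine controls; AC50 obtained using the standard Hill equation.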

[23] = Cellular Toxicity (caspase-3) NIH 3T3 (AID 666);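 note: 0% = DMSO basal and 100% = 100 µM tamoxifen stimulation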
Method in brief: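 Activity: caspase-3/7 induction, NIH 3T3 cells, 16 hr treatment at 37°C, luminescent Caspase-Glo detection; AC50 via Hill equation.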

COC(=O)c1ccccc1C(=O)OC
inactive: Potency [1] > 92 µM | Potency [2] > 92 µM | Potency [3] > 92 µM | Potency [4] > 92 µM | Potency [5] > 92 µM | Potency [6] > 92 µM | outcome [7] | activity change, negative = cytotoxicity [8] 4.28% | activity change, negative = cytotoxicity [9] 2.58% | outcome [10] | outcome [11] | outcome [12] | outcome [13] | outcome [14] | outcome [15] | outcome [16] | outcome [17] | outcome [18] | outcome [19] | outcome [20] | outcome [21] | outcome [22] | outcome [23]
